Test systems include NCI-H23 lung; NCI-H226 lung; NCI-H322M lung; HOP-62 NSCLC; NCI-H460 lung; NCI-H522 lung; A549/ATCC NSCLC; 786-0 renal; COLO 205 colon; DU-145 prostate.
Test in all cases: NCI-60 one-dose screen, 48 h (100 = growth as untreated, 0 = no growth, -100 = all killed)
Conditions in all cases: 10 µM

About 83,000 compounds went through this panel and 20% of them were active in at least one assay; those are over-represented in the sample as a whole.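 Activity criterion: percent growth below 10, measured after cells in 96-well plates were exposed to a single compound concentration for 48 hours.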 Values without a mark were called inactive. The source made the active and inactive calls.

As to `COc1cc(NC(=O)c2sc3nc4c(cc3c2N)C(O)CCC4)cc(OC)c1` (stereo not given), the growth in the assay with NCI-H23 lung is 99.3%; in the assay on NCI-H226 lung, 97.1%; in the assay with NCI-H322M lung, 88.7%; in the assay with HOP-62 NSCLC it was 65.8%; in the assay with NCI-H460 lung, 104%; with NCI-H522 lung, 69%. Moreover, the growth in the assay on A549/ATCC NSCLC is 86.1%; in the assay on 786-0 renal, 97.3%; in the assay on COLO 205 colon, 105%; with DU-145 prostate, 108%.

`Cc1cc(=O)n2nnc3c4ccccc4ccc3n12`: the growth in the assay with NCI-H23 lung was 94%; in the assay on NCI-H226 lung, 59.8%; with NCI-H322M lung, 96.3%; with HOP-62 NSCLC it was 70%; with NCI-H460 lung, 83.9%; with NCI-H522 lung, 87.9%. For the same compound, the growth with A549/ATCC NSCLC was 60.2%; in the assay on 786-0 renal, 89.8%; in the assay with COLO 205 colon it was 8.79% (active); in the assay on DU-145 prostate, 98.8%.

`Fc1ccc2nc(-c3nc(-c4ccccc4)n4ccccc34)[nH]c2c1`: the growth is 57% in the assay on NCI-H23 lung; -11.9% (active) with NCI-H226 lung; -9.9% (active) in the assay on NCI-H322M lung; -76.2% (active) with HOP-62 NSCLC; -57% (active) in the assay with NCI-H460 lung; -41.2% (active) in the assay on NCI-H522 lung. For the same compound, the growth was -22.6% (active) in the assay with A549/ATCC NSCLC, 0.317% (active) in the assay on 786-0 renal, 16.1% in the assay with COLO 205 colon and -6.4% (active) in the assay with DU-145 prostate.

Regarding `COc1ccc2c(c1)/C(=C\c1c[nH]c3ccc(OC)cc13)C(=O)N2`, the growth with NCI-H23 lung is 49.4%; in the assay on NCI-H226 lung, 72.7%; in the assay on NCI-H322M lung, 54.7%; with HOP-62 NSCLC, 51%; in the assay on NCI-H460 lung, 53.2%; in the assay with NCI-H522 lung, 50.3%. Besides, the growth with A549/ATCC NSCLC was 30.8%; in the assay on 786-0 renal it was 70.9%; with COLO 205 colon, 36.7%; in the assay on DU-145 prostate, 63.1%.

For the compound `COc1ccccc1/C=C/C(=O)c1ccccc1`, the growth was 84.7% in the assay with NCI-H23 lung; 85% with NCI-H226 lung; 91.9% in the assay with NCI-H322M lung; 88.3% with HOP-62 NSCLC; 90% with NCI-H460 lung; 62.7% in the assay with NCI-H522 lung. For the same compound, the growth was 67% in the assay with A549/ATCC NSCLC, 98.4% in the assay with 786-0 renal, 84.8% in the assay on COLO 205 colon and 87.6% with DU-145 prostate.

On to `O=C1/C(=C\c2ccc(F)cc2)CN(C(=O)c2ccccc2)C/C1=C\c1ccc(F)cc1`, for which the growth in the assay with NCI-H23 lung was 61.8%; with NCI-H226 lung, 36.6%; with NCI-H322M lung it was 73.6%; with HOP-62 NSCLC it was 53.3%; with NCI-H460 lung, 58%; in the assay with NCI-H522 lung it was -8.75% (active). The growth with A549/ATCC NSCLC is 49.2%; in the assay on 786-0 renal it was 33.6%; with COLO 205 colon, 50.9%; in the assay on DU-145 prostate, 31.7%.

Regarding `Cn1c([N+](=O)[O-])cnc1/C=C1\Oc2ccccc2C1=O`, the growth was -18% (active) in the assay with NCI-H23 lung; -7.33% (active) in the assay on NCI-H226 lung; 18.6% with NCI-H322M lung; -10.3% (active) in the assay on HOP-62 NSCLC; -39.5% (active) in the assay on NCI-H460 lung; -48.5% (active) in the assay with NCI-H522 lung. Also, the growth in the assay on A549/ATCC NSCLC is -31.4% (active); in the assay on 786-0 renal, -10.9% (active); in the assay on COLO 205 colon it was -64.6% (active); with DU-145 prostate, -8.91% (active).

As for `COc1cc2cc3c(nc2cc1OC)CCN3Cc1ccc(NC(=O)c2ccc(Cl)c(C(F)(F)F)c2)cc1`, the growth was 99.7% in the assay with NCI-H23 lung; 71.2% in the assay with NCI-H226 lung; 84.9% with NCI-H322M lung; 105% in the assay on HOP-62 NSCLC; 107% in the assay on NCI-H460 lung; 86.6% in the assay with NCI-H522 lung. Also, the growth is 97% in the assay on A549/ATCC NSCLC, 105% in the assay on 786-0 renal, 109% in the assay on COLO 205 colon and 117% in the assay with DU-145 prostate.

For `CCCCCCCCCCCCCCCCN(C(C)c1ccccc1)S(=O)(=O)c1ccc(OC)c(N)c1` (stereo not given), the growth in the assay with NCI-H23 lung is 93.7%; with NCI-H226 lung, 108%; in the assay with NCI-H322M lung, 128%; in the assay on HOP-62 NSCLC, 117%; with NCI-H460 lung it was 107%; in the assay on NCI-H522 lung it was 90.5%. Besides, the growth in the assay with A549/ATCC NSCLC is 107%; with 786-0 renal, 124%; with COLO 205 colon, 123%; with DU-145 prostate, 116%.

Consider `COc1ccc(NC(=O)Cc2nc3nc4sc(C)c(C)c4c(=O)n3[nH]2)cc1`, for which the growth was 101% in the assay on NCI-H23 lung; 86.7% in the assay on NCI-H226 lung; 94.5% in the assay on NCI-H322M lung; 107% in the assay on HOP-62 NSCLC; 110% with NCI-H460 lung; 90.3% in the assay on NCI-H522 lung. Also, the growth with A549/ATCC NSCLC was 91.2%; in the assay with 786-0 renal it was 104%; in the assay on COLO 205 colon, 118%; with DU-145 prostate, 110%.

As for `O=[N+]([O-])c1ccc(Oc2cccnc2)c([N+](=O)[O-])c1`, the growth is 96.5% in the assay with NCI-H23 lung; 89.7% in the assay on NCI-H226 lung; 94.8% with NCI-H322M lung; 104% with HOP-62 NSCLC; 109% with NCI-H460 lung; 36.3% in the assay with NCI-H522 lung. The growth was 102% with A549/ATCC NSCLC, 93.2% with 786-0 renal, 55.5% in the assay on COLO 205 colon and 86.2% in the assay with DU-145 prostate.

Turning to `COc1ccc(-c2nn(-c3cccc(NC(=O)c4ccc(N5CCOCC5)c(C(F)(F)F)c4)c3)cc2-c2ccncc2)cc1Cl`, the growth in the assay with NCI-H23 lung was 83.2%; with NCI-H226 lung, 83.6%; with NCI-H322M lung, 80.3%; in the assay on HOP-62 NSCLC, 73.7%; in the assay on NCI-H460 lung it was 62.1%; with NCI-H522 lung it was 41%. The growth with A549/ATCC NSCLC was 54.7%; with 786-0 renal, 37.9%; in the assay with COLO 205 colon, 54.6%; with DU-145 prostate, 91.8%.

In the case of `Cc1ccc(S(=O)(=O)OCCN(CCOS(=O)(=O)c2ccc(C)cc2)c2c[nH]c(=O)[nH]c2=O)cc1`, the growth was 108% in the assay on NCI-H23 lung; 99.2% with NCI-H226 lung; 105% with NCI-H322M lung; 108% in the assay with HOP-62 NSCLC; 114% in the assay with NCI-H460 lung; 125% with NCI-H522 lung. Besides, the growth is 101% with A549/ATCC NSCLC, 112% in the assay with 786-0 renal, 115% in the assay with COLO 205 colon and 124% in the assay on DU-145 prostate.
